Data as given in publication PMC5540273 (PLoS ONE, 2017).

system: T1, PIP5K2C; conditions: concentration: 1 μM, replicates: in singlicate; n = 1
T1 construct: gene PIP4K2C
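Also: KINOMEscan kinase panel screen.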

Compared with `COc1ccc(COc2cc(-n3cnc4ccccc43)sc2C(N)=O)cc1` [GSK1024304], `C[C@@H](Oc1cc(-n2cnc3ccc(NC(=O)NC(C)(C)C)cc32)sc1C(N)=O)c1ccccc1Cl` [GSK346294] is higher in “%Inh” value: 3% for the first, 42% for the second.

First: Cc1nnc(-c2ccc3ncc(-c4ccc(S(C)=O)cc4)n3c2)o1 (centres unmarked)
Second: Cc1nnc(-c2ccc3occ(-c4ccc(C(C)O)cc4)c3c2)o1 (centres unmarked)
The “%Inh” value of the first is lower: 0% for the first, 17% for the second.

Compared with `COc1ccc(S(=O)(=O)NC2CCN(c3cc(C)nc(Nc4cccc(C#N)c4)n3)CC2)cc1.O=C(O)C(F)(F)F` [GSK1653539], `COc1ccc(Nc2nccc(N3CCC(NC(=O)Nc4cccc(C(C)=O)c4)C3)n2)cc1` (centres unmarked) [GSK1379731] is lower in “%Inh” value: 37% for the first, 3% for the second.

Going from `Cc1cccc(-c2nc(Nc3ccc4ncsc4c3)c3ccccc3n2)n1` [GW867588] to `c1ccc(-c2n[nH]cc2-c2ccnc3ccccc23)nc1` [GW271431], the “%Inh” value falls from 18% to 4%.

First: c1ccc(-c2cc(-c3c[nH]nc3-c3ccccn3)ccn2)cc1 [GW576604]
Second: N#Cc1ccc(-c2cc(-c3c[nH]nc3-c3ccccn3)ccn2)cc1 [GW693028]
The “%Inh” value of the first is higher: 30% for the first, 7% for the second.

`CCc1nc(-c2cccc(C)c2)c(-c2ccnc(NCc3ccccc3)c2)s1` and `Cc1cccc(-c2nc(-c3ccc(S(C)(=O)=O)cc3)sc2-c2ccncc2)c1` are the same in “%Inh” value: 0% for the first, 0% for the second.

Going from `COCCNC(=O)c1ccc(-c2cc(C(=O)NC3CC3)cc(F)c2C)cc1` [GW868318] to `O=C(Nc1n[nH]c2cc(-c3cccc(F)c3)ccc12)C1CC1` [SB-735464], the “%Inh” value rises from 0% to 11%.

Going from `Cl.Oc1cccc(Nc2ccnc3cc(-c4ccncc4)ccc23)c1` [GW494601] to `CC(=O)Nc1ccc(COc2ccc(Nc3ccnc4cc(-c5ccccn5)ccc34)cc2)cc1.Cl` [GW440148], the “%Inh” value falls from 85% to 23%.

Going from `Cn1cc(-c2ccc3c(c2)CCN3C(=O)Cc2ccccc2Cl)c2c(N)ncnc21` [GSK2608885] to `COc1ccc(Nc2ncc(C#N)c(Nc3ccccc3C(N)=O)n2)cc1N1CCN(C)CC1.Cl` [GSK1558669], the “%Inh” value rises from 90.5% to 90.6%.

Going from `CN1c2ccc(CNc3ccc(F)cc3)cc2-c2c(cnn2C)S1(=O)=O` to `O=C(NCCNc1ccnc(Nc2ccc(F)cc2)n1)c1cc2ccccc2s1` [GSK1379874], the “%Inh” value rises from 24% to 42%.

First: O=c1cc(N2CCOCC2)nc2n(Cc3cccc(C(F)(F)F)c3)ccn12 [GSK2297543]
Second: O=c1cc(N2CCOCC2)nc2n(Cc3cccc4ccccc34)ccn12 [GSK2333389]
The “%Inh” value of the first is higher: 1% for the first, 0% for the second.

First: Fc1ccc(-c2nn3c(OCC(F)(F)F)cccc3c2-c2ccncc2)cc1 [GW514784]
Second: O=C(Nc1cccc(-c2nn3ncccc3c2-c2ccnc(Nc3cccc(C(F)(F)F)c3)n2)c1)c1c(F)cccc1F [GSK299495]
The “%Inh” value of the first is lower: 32% for the first, 68% for the second.

First: COc1cc2c(cc1OC[C@@H](O)CO)ncc1c3ccc(C#N)cc3[nH]c21
Second: COc1cc2c(cc1OCCN1CCN(C)CC1)ncc1c3ccc(C#N)cc3[nH]c21
The “%Inh” value of the first is higher: 76% for the first, 35% for the second.

Going from `Nc1nc(-c2ccc3c(N)n[nH]c3c2)cc(N2CCCC2)n1` [GSK2227430] to `O=C(c1ccc(-c2cc(-c3c[nH]nc3-c3ccccn3)ccn2)cc1)N1CCOCC1` [GW812171], the “%Inh” value rises from 0% to 67%.

Compared with `NCC(NC(=O)c1cc(-c2cn[nH]c2)c(-c2ccnc3[nH]ccc23)s1)c1ccccc1.O=C(O)C(F)(F)F.O=C(O)C(F)(F)F` (centres unmarked) [GSK1325775], `O=C(NCCCN1CCOCC1)c1cccc(Nc2nccc(Nc3ccc(Oc4ccccc4)cc3)n2)c1` [GW663929] is higher in “%Inh” value: 49% for the first, 83% for the second.

Going from `CSc1ccc(-c2cc3ncnc(SCC(=O)O)c3s2)cc1` to `COc1ccc(CNC(=O)NC2CCN(c3ccnc(Nc4ccc(OC)cc4)n3)C2)cc1` (centres unmarked) [GSK1379727], the “%Inh” value rises from 7% to 33%.

First: COc1cc(Nc2nccc(N3CCC(NC(=O)c4cccc(NC(C)=O)c4)C3)n2)cc(OC)c1OC (centres unmarked) [GSK1379754]
Second: Cc1c(Cn2c(C)nn3c(=O)cc(N4CCOC(C)C4)nc23)cccc1C(F)(F)F (centres unmarked) [GSK2344444]
The “%Inh” value of the first is higher: 92.4% for the first, 0% for the second.

For `CC(C)(C)n1cnc2c(N)ncnc21` [SKF-97359], the “%Inh” value was 34%.
